According to the supplement of paper PMC6555819:

Tests used:
Experiment in all cases: PBM binding z-score (relative to random genomic background probes); higher = stronger binding; sequences stand for … in GC…GCGATTGACAGCGTAGAATGAAGG
[1] = test system: RARb homodimer (NR concentration 270 nM)
Summary of the method: (§1)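 Regression normalization was applied to scanned fluorescence from custom Agilent 4×180K protein-binding microarrays. Before scanning, arrays were incubated 1 h with ligand-free nuclear receptor dimers, and binding was detected with antibodies against each partner (one per run). Binding z-scores use the random background probes as reference.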

[2] = test system: RARg:RXRa (NR concentration 270 nM, RXRa partner concentration 90 nM)
Summary of the method: as §1

[3] = test system: RARg homodimer (NR concentration 270 nM)
Summary of the method: as §1

[4] = test system: RXRa DBDmut IVT, anti-RXR (DBD mutation: RXRa K156A/R161A, NR concentration 90 nM)
Summary of the method: as §1

[5] = test system: RXRa homodimer (NR concentration 180 nM)
Summary of the method: as §1

[6] = test system: THRa:RXRa (NR concentration 90 nM, RXRa partner concentration 90 nM)
Summary of the method: as §1

[7] = test system: THRa homodimer (NR concentration 90 nM)
Summary of the method: as §1

[8] = test system: VDR homodimer (NR concentration 270 nM)
Summary of the method: as §1

Sequence	PBM binding z-score [1]	PBM binding z-score [2]	PBM binding z-score [3]	PBM binding z-score [4]	PBM binding z-score [5]	PBM binding z-score [6]	PBM binding z-score [7]	PBM binding z-score [8]
CCTTACGGGTCACGAGGTTAGAGCACGACGAGCG	3.63	6.04	5.46	2.04	6.47	3.45	0.765	1.84
CGACAAAGTTCAACTAAGGTAACGTAAAGCACGC	4.21	5.63	6.69	4.18	4.41	5.06	1.57	3.79
CCTATTGGGCCAAAAAGGTCATTGATGCCGATAA	4.34	4.44	4.07	0.773	4.53	3.25	0.389	2.18
CATACTGGGCCAAGGTCATTGATCAGTCAAAGCA	3.56	3.85	3.29	1.62	3.31	3.49	2.63	3.71
CCTTACGGGTCACTCCGGGTTATAGCATCGGAGT	2.96	4.46	4.12	1.3	4.73	4.89	-0.126	1.25
CCGAATGGGGCAAAGGTTACCATACTCAGTACGA	2.37	3.65	1.72	0.549	4.27	1.86	-0.191	0.204
AGTCAAAGTTCATCCAGGTAACGTAAGATATGCT	3.81	5.56	5.81	4.61	4.49	3.57	0.915	5.17
TCTGATAGGTCAGTTGGTCAGCTAACGAGCTGCC	2.94	3.32	4	1.1	2.15	0.722	-0.367	-0.342
GCTTGTAGATCAAGGTTAAGCAAGACTAAGCTAA	0.306	0.623	0.359	-0.0459	0.912	1.67	-0.236	-0.472
GCTAGTTGGTCAGTAAGAGGTCACACACCGGTCG	4.7	4.94	3.87	0.674	4.5	3.58	2.63	3.38
GCTGCTAGGTCAACTGATGGTCAGTTAAAGCTCG	3.55	5.17	5.45	1.51	2.85	3.15	1.05	-0.147
CCAACTAGGTCAAGGACAGTGAATCTCCGCACGC	3.18	3.66	4.42	1.8	2.41	3.16	2.22	0.694
CTACCAAGGTGAACAACGTCGTTGATTACTATTC	0.607	0.832	0.962	0.685	0.887	1.79	0.72	-0.472
CCTACTAGGTCATGGTCAGCTAATCTACAGTATG	3.34	3.79	4.21	1.37	2.66	2.87	1.53	0.776
TCTGGTAGATCAACAGGAGGTTAAGAAAGATCGA	0.385	0.66	0.298	0.299	0.827	0.849	-0.374	0.00452
GCGACTGGGGTATCAGCAGGTTACCATAACTTAA	0.852	0.223	-0.199	-0.351	0.229	1.82	-0.0503	-0.333
CCTGCTAGGTCAATGGTCAGATAAAGCAGCTCGC	2.54	3.8	4.61	1.55	2.45	2.12	0.626	0.232
CAGCCTAGGTCTGGGCCAGTATAGGAGGAACGTT	-0.496	-0.501	-0.44	-1	-0.703	-0.77	-1.16	-0.974
TGAATGAGGGTAAAGATCAGGGAACGTGGCGTCG	-0.018	0.443	0.391	-0.234	1.07	0.432	-0.386	-0.201
CGTCCAAGGTCCGAGAGGTCAGTGAATGCCGAGT	3.86	3.1	3.53	1.19	2.4	2.67	1.18	2.95
CCGACTGGGGCAGAAAGGTTACCATACCATCCGG	1.96	1.73	1.25	-0.648	1.61	0.85	-0.396	-0.314
GCTTGTAGATCAAGGTTACGAAAGACTAAGCTAA	0.837	0.713	0.558	0.173	1.09	1.81	0.263	-0.274
AGAATGAGGTTGTTAAGATCAGGGAATTGCGGTC	0.126	0.00616	-0.0271	1.17	0.15	0.608	0.246	0.542
TAGCCTAGGTCATGCGGGCCAGTACAGTGTCGGC	2.93	3.86	4.22	0.739	3.08	3.06	0.586	0.448
ATCTCTAGTTAACAAGTTCAGTGAAAGAGAGGAC	1.64	1.07	1.06	1.03	0.676	1.12	0.867	2.76
CCTATTAGTTGACCCTAAGGGCAACCGAAGCTCG	3.48	4.12	2.5	0.762	5.73	4.02	3.25	1.72
